An excerpt weighted towards active compounds, which were near 5.7% of everything screened.
ATXN2 expr inh – inhibitors of ATXN2 expression. AID 1745845. HEK-293 ATXN2-luciferase reporter, luminescence, 24 h. Potency, µM (doses to about 57 µM), inactives show top-dose activity change, negative = inhibition, actives largely listed as inhibitors. 0.72% of 360,000 active; note: potency is the fitted concentration of half-maximal effect; % is set by controls: 0 for no effect and ±100 for the full control effect; nearly all actives have a fitted effect of over 55% in size
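ATXN2-luciferase reporter cells (luciferase flanked by upstream and downstream ATXN2 gene portions) were treated 24 h at 37 °C with compounds at up to 57 uM. SteadyGlo luminescence gave expression; GF-AFC fluorescence gave viability.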
HepG2 tox – counter-screen for TGF-b inhibitors: cytotoxicity in HepG2 cells | HepG2 CAGA-GFP viability, ATP luminescence, 18 h | Potency, µM (titrated, usually from 46.1 µM), for inactives: at the top dose activity change, negative = cytotoxicity, actives largely listed as cytotoxic | 0.76% of 410,000 active | AID 588856; note: potency is the fitted concentration of half-maximal effect
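CellTiter-Glo luminescence gave cytotoxicity after 18 hours at 37 degrees C. The cells were HepG2 CAGA-GFP in 1% FBS DMEM, stimulated with 500 pg/mL TGF-beta after compound addition. %Activity was normalised to no-cell wells (complete cell-killing) and DMSO (no toxicity), and curves were fitted and classified.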
IL-1B inflam inh – inhibitors of inflammasome signaling (IL-1 beta secretion) | THP-1 LPS/ATP IL-1B secretion, AlphaLISA, 16 h; hits give low values | activity change, % at 57.5 µM | 4.7% of 360,000 active | AID 743279; in the data active = activity change below about -50%; inconclusive = mostly about -30% to -49%; note: % is set by controls: 0 for no effect and ±100 for the full control effect
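THP-1 cells pretreated 1 hr with compounds (up to 57.5 uM final), then stimulated with LPS (250 ng/mL final) plus ATP (1.25 mM final); secreted IL-1B measured by AlphaLISA after 16 hr, decreased signal indicating inhibition.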
TGFb inhibitor – TGF-b pathway inhibition. HepG2 CAGA-GFP TGF-b/SMAD3 reporter, GFP fluorescence, 18 h; TGF-beta stimulated, 500 pg/mL final. AID 588855. Potency, µM (doses to about 46.1 µM), for the others: top-dose activity, negative = inhibition, hits mostly inhibitors. 1.2% of 410,000 active; note: potency is the fitted concentration of half-maximal effect; % is set by controls: 0 for no effect and ±100 for the full control effect; nearly all actives have a fitted effect of over 65% in size
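Per well, imaged GFP fluorescence of HEPG2 CAGA-GFP cells gives the signal; cells get compound, then TGF-beta (500 pg/mL final), 18 h at 37 degrees C; %Activity versus -TGF-beta and +DMSO controls.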
S2 tox – cell viability loss in ATXN counter-screen; S2 cells (HEK-293 line with an ATXN2-luciferase reporter) viability, CellTiter-Fluor protease fluorescence, 24 h; Potency, µM (titrated, usually from 56.7 µM), most hits filed as cytotoxic; 0.49% of 400,000 active; AID 651635; note: potency is the fitted concentration of half-maximal effect; nearly all actives have a fitted effect of over 40% in size
An asterisk follows results filed as active; i = inactive; u = inconclusive; x = no result given. Unless noted, calls come from the whole dose curve; as a rule, active = well fitted curve in the direction sought with a large enough effect; inconclusive = small, poorly fitted or top-dose-only effect, or another doubt; inactive = no such curve, though single readings can be large; an effect the other way counts as inactive or inconclusive.

SMILES	ATXN2 expr inh	HepG2 tox	IL-1B inflam inh	TGFb inhibitor	S2 tox
Nc1ncnc2c1ncn2[C@@H]1O[C@H](COP(=O)(O)O)[C@@H](O)[C@H]1O	55.5%	31.4%	-8.3	-9.8%	i
CN(C)CCNc1cccc2sc3ccc(O)cc3c(=O)c12	17.8µM*	-58.1%	-94.7*	4.47µM*	i
CCOC(=O)/C=C1\CN(Cc2ccc(OC)cc2)S(=O)(=O)c2ccc(C(F)(F)F)cc21	x	-31.3%	x	u	x
COc1ccc(C(=O)/C=C/c2ccc3c(c2)OCCO3)cc1	31.1%	-12.1%	-93.2*	-0.4%	i
CC(C)NS(=O)(=O)c1cc(C(F)(F)F)ccc1/C=C/C(=O)O	x	2.8%	x	-14.7%	x
CN1CCS/C1=C/C=C1\SC(=S)N(CC(=O)O)C1=O	-13.0%	-7.4%	12.9	86.3%	u
Cc1ccc(OCCCCNC(C)c2ccccc2)c(C)c1 (centres undefined)	-23.1%	-49.3%	-91.1*	u	i
c1ccc(Nc2nc(Nc3ccccc3)nc(N3CCNCC3)n2)cc1	u	-49.8%	-70.8*	u	i
O=C(Cc1ccc2c(c1)OCO2)NN=Cc1ccc([N+](=O)[O-])o1	u	-102.2%	-60.5*	10µM*	u
CCOc1ccc(CCNC(=O)CSCc2nc(-c3cccc(C)c3)oc2C)cc1OCC	x	-52.1%	x	u	x
Cc1ccc(-c2[nH]c3ccccc3c2SCCN)cc1	x	-24.3%	-65.1*	u	u
C/C(=N/NC(=O)c1ccccn1)c1ccc(O)cc1	x	-2.9%	-14.2	5.5%	i
COC(=O)C1=CC(C(=O)c2cccs2)=NN(c2ccc(OC)cc2)C1C(=O)OC (centres undefined)	-6.0%	-30.4%	-69.1*	-27.2%	i
O=C(/C=C/c1ccc(OC(F)F)cc1)Nc1cccc(S(=O)(=O)NC2=NCCCCC2)c1	-20.0%	-14.2%	-80.9*	u	u
Cc1cc(-c2ccc(C)c(S(=O)(=O)NCCCN3CCCCCC3)c2)on1	-7.1%	-10.3%	-51.3*	1.0%	i
Cn1c(SCC(=O)N2c3ccccc3Sc3ccc(Cl)cc32)nnc1-c1ccco1	-5.0%	5.9%	-12.9	-13.3%	i
CCOC(=O)c1ccc(NC2=CC(c3ccc(O)c(OCC)c3)N(c3ccc(C(=O)OCC)cc3)C2=O)cc1 (centres undefined)	-3.4%	2.3%	x	27.2%	i
COc1ccc(C(=O)CSc2nc3ccccc3n2CC(=O)c2ccccc2)cc1	-16.3%	-5.4%	-25.4	-21.5%	u
CC(C)CCC(CCN1CCCC1)c1ccc2c(c1)OCO2 (centres undefined)	-29.2%	-161.4%	-70.4*	u	i
O=C(N/N=C/c1cc([N+](=O)[O-])ccc1O)c1cccc2cc[nH]c12	3.16µM*	-83.4%	231.6	12.6µM*	u
CC(C)(C)OC(=O)NCCCCCc1cn(CC(=O)NCCCCCCCCCCC(=O)N2CCN(C(=O)OC(C)(C)C)CC2)nn1	12.7%	-12.3%	22.4	-4.8%	i
CCOC(=O)c1c(C)[nH]c(C2=NNC(=Nc3ccc(OCC)cc3)SC2)c1C	-28.7%	4.2%	-52.4*	-56.1%	u
OCCNCC(O)Cn1c2ccccc2c2ccccc21 (centres undefined)	-6.3%	3.1%	-4.7	0.4%	i
COc1c(C)cc(Br)cc1C(=O)Nc1cccc(-c2nc3ncccc3o2)c1	22.4µM*	-13.4%	-21.3	-8.2%	31.6µM*
COc1ccc(Nc2c3c(nc4ccc(NC(=O)c5cc(Cl)ccc5OC)cc24)CCCC3)cc1OC	3.16µM*	7.08µM*	x	10µM*	7.08µM*
SMILES	ATXN2 expr inh	HepG2 tox	IL-1B inflam inh	TGFb inhibitor	S2 tox
CC(CNCCCn1ccc(NC(=O)OCc2ccccc2)nc1=O)c1ccccc1 (centres undefined)	-25.0%	-5.8%	u	-6.0%	i
COc1cc(OC)c(/C=C/c2nccc3ccccc23)c(OC)c1	x	-31.1%	x	u	x
CCOC(=O)c1c(C)[nH]c(C(=O)N2CCN(C(=O)OCC)CC2)c1C	4.5%	5.6%	-1.8	12.4%	i
Nc1ccc(/C=C/c2ccnc3ccccc23)cc1	x	-27.9%	x	-5.3%	x
C=CC(=O)Oc1ccc(N2Cc3ccccc3C2=O)cc1	x	-41.9%	-0.4	u	31.6µM*
COc1ccccc1OCC(=O)NNC(=O)C1CCN(c2ncnc3sc(C)c(C)c23)CC1	x	-12.6%	-7.3	u	u
O=C(N/N=C/c1ccc([N+](=O)[O-])s1)c1cccc(Br)c1	-34.3%	-43.0%	1.4	u	u
COc1cccc(-c2sc3ccccc3c2-c2ccc(OCCN3CCCCC3)cc2)c1	u	-40.6%	u	0.9%	x
Cc1ccc(NC(=S)N(CCCN2CCC(C)CC2)Cc2ccco2)cc1C	-27.0%	-3.5%	-78.5*	2.7%	i
Cc1ccccc1NC(=S)N(Cc1cccnc1)Cc1ccco1	-1.3%	-17.6%	8.0	6.3%	i
COc1cccc(Oc2ccc(C(F)(F)F)cc2NC(=O)CN2C(=O)NC3(CCCC3)C2=O)c1	-36.1%	12.6µM*	-30.0	17.8µM*	u
O=C(Nc1c(Cl)cc([N+](=O)[O-])cc1Cl)c1cc(Cl)cc(Cl)c1O	x	-52.9%	x	3.16µM*	x
CCCCN1C(=O)/C(=C/C=C2\SCCN2C)SC1=S	46.4%	3.9%	-50.3*	33.1%	u
COc1ccc(CCN(C)C(=O)c2cccc(S(=O)(=O)N3CCN(c4ccc(F)cc4)CC3)c2)cc1OC	x	-38.8%	-21.3	11.2µM*	u
O=C(Nc1ccc(Cl)cc1)Nc1nc(-c2ccccc2O)cs1	x	-34.8%	-68.7*	u	i
COc1ccc(-c2nc3n(c(=O)c2C#N)CCS3)cc1	-20.3%	-40.5%	-11.6	-2.6%	i
CCn1c2ccccc2c2nnc(SCCCn3c(=O)[nH]c4ccccc43)nc21	u	2.6%	2.2	-1.6%	20µM*
C#CCOCCOCCOCCNc1nc(N2CCN(C(=O)CCCCCCCCCCNC(=O)Cn3cc(C[C@@H](C)O)nn3)CC2)nc(N2CCN(C(=O)CCCCCCCCCCNC(=O)[C@@H](CCSC)n3cc(CCO)nn3)CC2)n1	-7.8%	4.4%	1.7	8.3%	i
CC[C@H]1OC(=O)[C@H](C)[C@@H](O[C@H]2C[C@@](C)(OC)[C@@H](O)[C@H](C)O2)[C@H](C)[C@@H](O[C@@H]2O[C@H](C)C[C@H](N(C)C)[C@H]2O)[C@](C)(O)C[C@@H](C)/C(=N\OCOCCOC)[C@H](C)[C@@H](O)[C@]1(C)O	x	x	x	x	i
CC(=O)Nc1cc(-c2cccc(F)c2)cn2c(-c3ccc(S(C)(=O)=O)cc3)cnc12	-15.0%	0.3%	-52.4*	19.0%	i
O=C(c1cc(S(=O)(=O)N2CCN(c3ccccc3)CC2)ccc1Cl)N1CCCCCCC1	u	3.8%	-52.6*	u	u
O=C(Nc1ccc(N2CCN(C(=O)c3cccs3)CC2)c(Cl)c1)c1ccco1	-15.7%	-14.1%	u	-6.5%	i
Fc1ccc(COc2cccc(CNCc3ccncc3)c2)cc1	u	-29.6%	-11.4	-19.8%	i
CN(C)CCCN(C(=O)COc1ccc(Cl)cc1)c1nc2cc3c(cc2s1)OCO3	u	-87.7%	-99.8*	u	u

Assay outcomes deposited in PubChem BioAssay by National Center for Advancing Translational Sciences (NCATS).
